“And” between values parts separate entries of the source, which are not always exact repeats. Identical values can stand only once. About 83,000 compounds went through this panel and 20% of them were active in at least one assay; those are over-represented in the sample as a whole.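 Activity criterion: percent growth below 10, measured after cells in 96-well plates were exposed to a single compound concentration for 48 hours.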 The source made the active and inactive calls.

For this assay, the system named is HL-60(TB) leukemia. The assay can be described thus: NCI-60 one-dose screen, 48 h (100 = growth as untreated, 0 = no growth, -100 = all killed). The following applies: 10 µM unless noted.
Take `CC(=O)n1nc(C(=O)OC(C)C)c2cc(C)c(C)cc21`: the growth is 83.7% (inactive).

As to `CC1(C)OC2C(CO[Si](C)(C)C(C)(C)C)OC(n3c(I)c(C#C[Si](C)(C)C)c(=O)[nH]c3=O)C2O1` (centres undefined), the growth was 69.5% (inactive).

With `CCOc1cc(CNc2ccc(N3CCOCC3)c(C(=O)O)c2)ccc1OC`, the growth is 106% (inactive).

Regarding `O=C1c2cccnc2C(=O)c2c1c(C(=O)NCCCN1CCCCC1)c1ccccn21`, the growth was -29% (active).

Take `C#CCC(C(=O)OCC)C(=O)OCC`: the growth is 101% (inactive).

On to `CC(=O)OCC(COC(C)=O)(COC(C)=O)COC(C)=O`, for which the growth is 104% (inactive).

Regarding `c1csc([C@@H]2C[C@@H]3Cc4ccc5ccccc5c4N2O3)c1`, the growth is 104% (inactive).

`Nc1c(C(=O)Nc2cccc(F)c2)sc2nc3c(cc12)C(=O)CCC3`: the growth is 31.2% (inactive).

In the case of `Nc1ncnc2c1ncn2C1CC(O)C(CO)O1` (centres undefined), the growth was 79.7% (inactive) and 95.3% (inactive).

`Cc1[nH]c(C(=O)Nc2ccccc2OCc2cccc(C(=O)NCCN)c2)c(Cl)c1Cl`: the growth was 45% (inactive).

Regarding `O=C(OCCBr)c1ccc(Cl)c([N+](=O)[O-])c1`, the growth is 81.7% (inactive).

With `CN(C)CCn1cc(-c2ccc3c(Nc4ccc(CC(=O)Nc5cccc(F)c5)cc4)ncnc3c2)cn1`, the growth is -55.3% [30 µM] (active).

`COCC(=O)NC/C=C/c1ccc2ncnc(Nc3ccc(Oc4ccc(C)nc4)c(C)c3)c2c1`: the growth is 22.2% (inactive).

For the compound `COc1ccc(-c2ccc(-c3ccc(C(=N)N)s3)s2)cc1`, the growth was -61.1% (active).

Consider `COc1ccc(-c2nn(-c3cccc(Cl)c3)cc2C=C(C#N)C#N)cc1`, for which the growth is -36.7% (active).

For `O=C1Cc2ccccc2C(=O)O1`, the growth is 89.1% (inactive).

Consider `CC(CN(C)C)CN1c2ccccc2Sc2ccccc21` (centres undefined), for which the growth was 91.3% (inactive) and 105% (inactive) and 94.5% (inactive).

`CC(C)Oc1ccc2cc(-c3nn(CC4CCNCC4)c4ncnc(N)c34)ccc2c1`: the growth was 63.8% (inactive) and -56.6% (active).

Turning to `N#CCCN(CCO)c1ccccc1`, the growth is 89.9% (inactive).

On to `Nc1n[nH]c(-c2cc(Cl)ccc2O)c1-c1ccccc1`, for which the growth was 69.8% (inactive).

`CCN(CC)CCCC(CNc1ccnc2cc(Cl)ccc12)c1ccc(Cl)cc1` (centres undefined): the growth is -40.4% (active) and -71% (active).

Regarding `COc1cc(-c2cc(-c3cccs3)c(C#N)c(N3CCOCC3)n2)cc(OC)c1OC`, the growth is 58.9% (inactive).

As for `c1cc[n+](C2c3ccccc3C([n+]3ccccc3)c3ccccc32)cc1` (centres undefined), the growth is 88.3% (inactive).

Take `BrC/C=C/C[P+](c1ccccc1)(c1ccccc1)c1ccccc1`: the growth was 9.15% (active).

With `Cc1ccc(-c2noc(CC(=O)c3ccc([N+](=O)[O-])cc3)n2)cc1`, the growth is 65.2% (inactive).

`C[C@]12C[C@H]1CC[C@]1(C)[C@@H]2CC[C@@]23C[C@H](CC[C@H]21)[C@@](O)(CO)C3`: the growth is 103% (inactive).

`CCN(CCO)CCC(=O)c1ccc([N+](=O)[O-])cc1`: the growth is 109% (inactive).

For `COc1cc2nc(-c3ccc(C(F)(F)F)cc3)cc(OCCCN3CCCCC3)c2cc1OC`, the growth was 25% (inactive).

As to `O=S(=O)(NCCCNc1nccc(-c2c(-c3ccc(F)c(O)c3)nc3sccn23)n1)c1ccccc1`, the growth is 69.8% (inactive).

Turning to `Cc1ccc(N2CCN(C(C)C(N)=O)CC2)cc1` (centres undefined), the growth was 158% (inactive).

`C=C1C(=O)O[C@H]2[C@H]1CC/C(COC(=O)OC/C1=C/CC[C@@]3(C)O[C@H]3[C@H]3OC(=O)[C@@H](CN(C)C)[C@@H]3CC1)=C\CC[C@@]1(C)O[C@@H]21`: the growth is -43% (active).

Consider `CC(CCC#N)(CCC#N)C(=O)c1ccccc1`, for which the growth was 88.7% (inactive).

In the case of `O=C1Nc2c(c(=O)n(-c3ccccc3)c3ccccc23)C(c2ccc(Cl)cc2)N1` (centres undefined), the growth is 108% (inactive).

Consider `COc1cc2nc(N3CCC[C@@H](NC(=O)C4COc5ccccc5O4)C3)nc(N)c2cc1OC` (some centres undefined), for which the growth was 105% (inactive) and 102% (inactive).

In the case of `N#CC1=C(N)Oc2c(sc3c(F)cccc23)C1c1ccc(F)cc1` (centres undefined), the growth was 5.96% (active).

With `CCOc1ccc2nc3ccc(Cl)cc3nc2c1`, the growth was 63.7% (inactive).

For the compound `FC(F)(F)c1cc(CNc2ncc(Br)c(Cl)n2)cc(C(F)(F)F)c1`, the growth was 101% (inactive).

On to `CCN1CCN(C(=O)[C@]23CCC(C)(C)C[C@H]2C2=CC[C@@H]4[C@@]5(C)CC/C(=N/O)C(C)(C)[C@@H]5CC[C@@]4(C)[C@]2(C)CC3)CC1`, for which the growth is -9.73% (active).

As to `CCN(CC)c1ccc(C(=N)c2ccc(N(CC)CC)cc2)cc1`, the growth is -23.4% (active).

For the origin of these results see PubChem BioAssay (NCI).
